The list is not random: actives were taken first. Their share in the collection is about 27%.
CYP2C19 activ: increases human CYP2C19 enzyme activity | recombinant CYP2C19, luciferin-H EGE luminescence; stronger effect = higher value; 0 = fully inhibited enzyme, 1 = untreated enzyme | 96,000 tested, under 10 active | activation factor at 5 µM | P33261;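 active = activation factor of at least 2 at 5 µM in the primary screen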
Target sequence (P33261 whole entry, looked up): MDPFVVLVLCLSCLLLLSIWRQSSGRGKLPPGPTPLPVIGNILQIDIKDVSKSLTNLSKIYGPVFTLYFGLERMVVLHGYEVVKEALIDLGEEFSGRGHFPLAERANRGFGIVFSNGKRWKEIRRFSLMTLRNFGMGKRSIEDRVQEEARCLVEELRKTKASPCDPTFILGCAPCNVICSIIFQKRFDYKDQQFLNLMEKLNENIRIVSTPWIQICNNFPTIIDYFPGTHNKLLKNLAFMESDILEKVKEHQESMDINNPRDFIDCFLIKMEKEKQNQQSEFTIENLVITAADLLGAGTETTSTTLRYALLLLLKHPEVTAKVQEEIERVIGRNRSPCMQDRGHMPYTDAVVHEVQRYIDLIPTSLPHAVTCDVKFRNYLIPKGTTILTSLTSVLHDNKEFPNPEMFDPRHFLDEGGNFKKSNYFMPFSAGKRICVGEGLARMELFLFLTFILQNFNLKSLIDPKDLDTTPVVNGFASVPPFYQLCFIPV
CYP2C9 activ: activators of human CYP2C9 | hit rate 1.4% among 96,000 | activation factor at 5 µM | AID 1024 | recombinant CYP2C9, luciferin-H conversion, luminescence; stronger effect = higher value; factor 1 = untreated enzyme, 0 = blocked;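 active = activation factor of 2 or more for CYP2C9 at a 5 µM dose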
CYP2C9 inhib: human CYP2C9 inhibition; P11712; CYP2C9 Supersomes, luciferin-H conversion, luminescence; inhibition, % at 5 µM; hit rate 20% among 96,000; AID 777;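 active = blocking of liver enzyme CYP2C9 beyond about 50% at 5 µM, limit read from the data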
EphB4 antag: blocks human EphB4 binding to ephrin-B2; EphB4 LBD / TNYL-RAW-Alexa532 peptide, fluorescence polarization; hit rate 0.15% among 97,000; P54760; inhibition, % at 7 µM;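 active = inhibition above the screen-wide mean inhibition plus 3 SD, cut at about 15% in these data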
CYP2C19 inhib: blocks human cytochrome P450 2C19. hit rate 21% among 96,000. inhibition, % at 5 µM. CYP2C19 Supersomes, luciferin-H EGE luminescence, 30 min. AID 778. P33261;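 active = CYP2C19 inhibition above a set limit at 5 µM in the primary screen, cut at about 50% in these data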
Numbers stand for hits.

O=C(CCN1C(=O)c2ccccc2C1=O)Nc1cccc(S(=O)(=O)N2CCCCC2)c1 was read as CYP2C19 activ inactive, CYP2C9 activ inactive, CYP2C9 inhib 91.5, EphB4 antag inactive and CYP2C19 inhib 81.4.
For CCOC(=O)c1sc2nc(CC(=O)OC)nc(NCCN3CCOCC3)c2c1C the results were CYP2C19 activ inactive, CYP2C9 activ inactive, CYP2C9 inhib 50.8, EphB4 antag inactive and CYP2C19 inhib 54.5.
For CCc1c(C(=O)c2ccc(Cl)cc2)oc2c(C)c3oc(=O)cc(C)c3cc12 the results were CYP2C19 activ inactive, CYP2C9 activ inactive, CYP2C9 inhib inactive, EphB4 antag inactive and CYP2C19 inhib inactive.
COc1cc(C(=O)OC(C)C(=O)Nc2ccc3c(c2)OCO3)ccc1OCc1c(C)noc1C (stereo not drawn) was read as CYP2C19 activ inactive, CYP2C9 activ inactive, CYP2C9 inhib inactive, EphB4 antag inactive and CYP2C19 inhib inactive.
`CCn1cc(C(=O)NC(=S)Nc2cccc(O)c2)cn1` gave CYP2C19 activ inactive, CYP2C9 activ inactive, CYP2C9 inhib inactive, EphB4 antag inactive and CYP2C19 inhib 65.
For O=C(NCCOC(=O)c1ccc(C(=O)OCCNC(=O)c2ccccc2)o1)c1ccccc1 the results were CYP2C19 activ inactive, CYP2C9 activ inactive, CYP2C9 inhib 83, EphB4 antag inactive and CYP2C19 inhib inactive.
For Cc1ccc(C(c2nnnn2Cc2cccs2)N2CCN(Cc3ccc4c(c3)OCO4)CC2)cc1 (stereo not drawn) the results were CYP2C19 activ inactive, CYP2C9 activ inactive, CYP2C9 inhib inactive and CYP2C19 inhib 62.
`CCSC1=C(C#N)C(c2ccccc2C)CC(=O)N1` (stereo not drawn) gave CYP2C19 activ inactive, CYP2C9 activ inactive, CYP2C9 inhib inactive and CYP2C19 inhib inactive.
`CCC(=O)Nc1ccc(NC(=O)C23CC4CC(CC(C4)C2)C3)cn1` gave CYP2C19 activ inactive, CYP2C9 activ inactive, CYP2C9 inhib inactive, EphB4 antag inactive and CYP2C19 inhib inactive.
Screening C=CCN1C(=O)CSc2ccc(C(=O)NCc3ccco3)cc21 returned CYP2C19 activ inactive, CYP2C9 activ inactive, CYP2C9 inhib inactive, EphB4 antag inactive and CYP2C19 inhib inactive.
CCc1ccc(N(CC(=O)NC2CCCC2)S(=O)(=O)c2c(C)noc2C)cc1 was read as CYP2C19 activ inactive, CYP2C9 activ inactive, CYP2C9 inhib 64, EphB4 antag inactive and CYP2C19 inhib inactive.
`Cc1onc(-c2ccccc2)c1C(=O)Nc1ccc2c(c1)OCO2` gave CYP2C19 activ inactive, CYP2C9 activ inactive, CYP2C9 inhib 79, EphB4 antag inactive and CYP2C19 inhib 99.
For Cc1nn2c3ccccc3nc2n(Cc2ccccc2)c1=O the results were EphB4 antag inactive.
`Cc1nn(C)c(C)c1Sc1ccc(Br)cc1` gave CYP2C19 activ inactive, CYP2C9 activ inactive, CYP2C9 inhib inactive, EphB4 antag inactive and CYP2C19 inhib 64.
Screening CC1CCN(CCCNC(=O)c2ccc(CS(=O)(=O)Cc3ccccc3F)o2)CC1 returned EphB4 antag inactive.
Screening CCOc1c(Cl)cc(CNCC(C)C)cc1OC returned CYP2C19 activ inactive, CYP2C9 activ inactive, CYP2C9 inhib inactive, EphB4 antag inactive and CYP2C19 inhib 71.
CS(=O)(=O)N1CCC(C(=O)c2cccc(Cl)c2)CC1 was read as CYP2C19 activ inactive, CYP2C9 activ inactive, CYP2C9 inhib inactive, EphB4 antag inactive and CYP2C19 inhib 79.
Screening O=c1nc(N2CCCCC2)nc2n1CCO2 returned CYP2C19 activ inactive, CYP2C9 activ inactive, CYP2C9 inhib inactive, EphB4 antag inactive and CYP2C19 inhib inactive.
`CCC(=O)Nc1ccc(S(=O)(=O)Nc2cc(C)on2)cc1` gave CYP2C19 activ inactive, CYP2C9 activ inactive, CYP2C9 inhib inactive, EphB4 antag inactive and CYP2C19 inhib inactive.
For O=C(NC1CCCC1)C(c1ccccc1F)N(C(=O)c1ccco1)C1CCCC1 (stereo not drawn) the results were CYP2C19 activ inactive, CYP2C9 activ inactive, CYP2C9 inhib 50.8 and CYP2C19 inhib inactive.
Screening COc1ccc(Nc2nnc(SCC(=O)Nc3cc(C)on3)s2)cc1 returned CYP2C19 activ inactive, CYP2C9 activ inactive, CYP2C9 inhib inactive, EphB4 antag inactive and CYP2C19 inhib inactive.
Screening Cc1ccc(Cn2c(CN(C)Cc3ccccc3)nc3c2c(=O)n(C)c(=O)n3C)cc1 returned CYP2C19 activ inactive, CYP2C9 activ inactive, CYP2C9 inhib 94, EphB4 antag inactive and CYP2C19 inhib 78.
For O=C(COc1ccccc1)Nc1ccc(S(=O)(=O)N2CCOCC2)cc1 the results were CYP2C19 activ inactive, CYP2C9 activ inactive, CYP2C9 inhib inactive, EphB4 antag inactive and CYP2C19 inhib inactive.
CC(=O)Nc1ccc(NC(=O)CN(c2ccc(F)cc2)S(=O)(=O)c2ccc3c(c2)OCCO3)cc1 was read as CYP2C19 activ inactive, CYP2C9 activ inactive, CYP2C9 inhib inactive, EphB4 antag inactive and CYP2C19 inhib inactive.
`CC(C)c1nc2ccc(NC(=O)C3CCCCC3)cc2[nH]1` gave EphB4 antag inactive.
COc1cccc(-c2cc(C(=O)Nc3c(C)n(C)n(-c4ccccc4)c3=O)no2)c1 was read as CYP2C19 activ inactive, CYP2C9 activ inactive, CYP2C9 inhib inactive, EphB4 antag inactive and CYP2C19 inhib inactive.
`Cc1ccc(-n2c(=O)c(C#N)cc3c(=O)n4cccc(C)c4nc32)cc1` gave CYP2C19 activ inactive, CYP2C9 activ inactive, CYP2C9 inhib inactive, EphB4 antag inactive and CYP2C19 inhib inactive.
Screening O=C(Cn1cnc2ccccc2c1=O)c1cccs1 returned CYP2C19 activ inactive, CYP2C9 activ inactive, CYP2C9 inhib inactive, EphB4 antag inactive and CYP2C19 inhib inactive.
Screening Cc1cccn2c(=O)c3cc(C(=O)NCCc4ccccc4)c(=N)n(CCCn4ccnc4)c3nc12 returned CYP2C19 activ inactive, CYP2C9 activ inactive, CYP2C9 inhib 57.8, EphB4 antag inactive and CYP2C19 inhib 55.1.
For CCOC(=O)c1cnn(-c2ccccc2)c1NC(=O)c1ccccc1C the results were CYP2C19 activ inactive, CYP2C9 activ inactive, CYP2C9 inhib inactive, EphB4 antag inactive and CYP2C19 inhib inactive.
CCC(=O)Nc1nc2ccccc2n1Cc1ccc(C)cc1 was read as CYP2C19 activ inactive, CYP2C9 activ inactive, CYP2C9 inhib inactive, EphB4 antag inactive and CYP2C19 inhib 81.0.
`CCCOc1ccc2ccccc2c1/C=N/n1c(C)nnc1-n1nc(C)cc1C` gave CYP2C19 activ inactive, CYP2C9 activ inactive, CYP2C9 inhib inactive, EphB4 antag inactive and CYP2C19 inhib 83.
COc1ccc(OCCOCCN2CCOCC2)cc1 was read as CYP2C19 activ inactive, CYP2C9 activ inactive, CYP2C9 inhib inactive, EphB4 antag inactive and CYP2C19 inhib inactive.
